Test results from PubChem BioAssay AID1159580 (chemical genetic matrix, 2015).
Several values for one entry are separate records, joined by “and”; a condition that tells them apart may be missing. Identical values can stand only once. In all, about 5,500 compounds went through this assay and about 2,000 (36%) were called active. Not shown: some 18% with an inconclusive outcome. This is one part of the list. A number with no mark means an inactive call. No stated cut-off is given here; in the data, active means normalized growth mostly below about 0.91 (no sharp cut-off); inconclusive means no clear call, values can overlap the other calls; inactive means mostly above about 0.92.

Assay: chemical genetic growth profiling, strain panel (AID 1159580);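 further: tested at 20 µM; growth read once vehicle control cultures reached saturation at 30 °C; 1 = growth at the plate median or of vehicle wells; lower values mean less growth of the strain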
Conditions: S. cerevisiae deletion strains, growth OD

Q: Which results are given for `CC[N+](CC)(CC)CCOc1cccc(OCC[N+](CC)(CC)CC)c1OCC[N+](CC)(CC)CC`?
A: normalized growth (locus YAL013W, strain DEP1, active compounds read low): 1.01; normalized growth (locus YAL021C, strain ccr4, active compounds read low): 1.02; normalized growth (locus YAL026C, strain drs2, active compounds read low): 1.01; normalized growth (locus YAL030W, strain snc1, active compounds read low): 1.02; normalized growth (locus YAL040C, strain CLN3, active compounds read low): 1.01; normalized growth (locus YBL061C, strain skt5, active compounds read low): 1.02; normalized growth (locus YBR009C, strain hhf1, active compounds read low): 1; normalized growth (locus YBR021W, strain FUR4, active compounds read low): 1.01; normalized growth (locus YBR023C, strain chs3, active compounds read low): 1.02; normalized growth (locus YBR171W, strain sec66, active compounds read low): 1.02; normalized growth (locus YBR229C, strain ROT2, active compounds read low): 1.01; normalized growth (locus YBR231C, strain swc5, active compounds read low): 0.958; normalized growth (locus YBR279W, strain paf1, active compounds read low): 1.03; normalized growth (locus YCL011C, strain gbp2, active compounds read low): 1.02; normalized growth (locus YCL016C, strain dcc1, active compounds read low): 1.02; normalized growth (locus YCL029C, strain bik1, active compounds read low): 1; normalized growth (locus YCL061C, strain MRC1 (second series), active compounds read low): 0.999; normalized growth (locus YCL061C, strain MRC1, active compounds read low): 1.01; normalized growth (locus YCL069W, strain vba3, active compounds read low): 1.01; normalized growth (locus YCR088W, strain abp1, active compounds read low): 1.02; normalized growth (locus YDL005C, strain med2, active compounds read low): 1.03; normalized growth (locus YDL035C, strain GPR1, active compounds read low): 1; normalized growth (locus YDL040C, strain nat1, active compounds read low): 1.01; normalized growth (locus YDL074C, strain BRE1, active compounds read low): 1.02; normalized growth (locus YDL101C, strain DUN1, active compounds read low): 1.01; normalized growth (locus YDL134C, strain PPH21, active compounds read low): 1; normalized growth (locus YDL185W, strain tfp1, active compounds read low): 1.02; normalized growth (locus YDL192W, strain arf1, active compounds read low): 1.01; normalized growth (locus YDR001C, strain nth1, active compounds read low): 1.01; normalized growth (locus YDR069C, strain doa4, active compounds read low): 0.999; normalized growth (locus YDR101C, strain arx1, active compounds read low): 0.996; normalized growth (locus YDR137W, strain rgp1, active compounds read low): 1.05; normalized growth (locus YDR150W, strain NUM1, active compounds read low): 0.995; normalized growth (locus YDR159W, strain sac3, active compounds read low): 0.965; normalized growth (locus YDR162C, strain NBP2, active compounds read low): 1.01; normalized growth (locus YDR195W, strain ref2): 0.983; normalized growth (locus YDR297W, strain sur2, active compounds read low): 1.01; normalized growth (locus YDR318W, strain mcm21, active compounds read low): 1.01; normalized growth (locus YDR334W, strain swr1, active compounds read low): 1.01; normalized growth (locus YDR335W, strain msn5, active compounds read low): 1.01; normalized growth (locus YDR363W, strain ESC2, active compounds read low): 1.02; normalized growth (locus YDR388W, active compounds read low): 1.01; normalized growth (locus YDR392W, strain spt3, active compounds read low): 0.673 (active); normalized growth (locus YDR502C, strain sam2, active compounds read low): 1; normalized growth (locus YEL003W, strain gim4, active compounds read low): 1.01; normalized growth (locus YEL037C, strain rad23, active compounds read low): 1.01; normalized growth (locus YEL061C, strain CIN8 (second series), active compounds read low): 1.01; normalized growth (locus YEL061C, strain CIN8, active compounds read low): 1.01; normalized growth (locus YER002W, strain NOP16, active compounds read low): 0.986; normalized growth (locus YER015W, strain faa2, active compounds read low): 0.994; normalized growth (locus YER016W, strain bim1, active compounds read low): 0.984; normalized growth (locus YER110C, active compounds read low): 1.01; normalized growth (locus YER111C, strain swi4, active compounds read low): 1.02; normalized growth (locus YER155C, strain BEM2 (second series), active compounds read low): 0.914; normalized growth (locus YER155C, strain BEM2, active compounds read low): 1.02; normalized growth (locus YER167W, strain BCK2, active compounds read low): 1.01; normalized growth (locus YFR010W, strain ubp6, active compounds read low): 1.01; normalized growth (locus YGL078C, strain dbp3, active compounds read low): 1; normalized growth (locus YGL086W, strain mad1, active compounds read low): 0.98; normalized growth (locus YGL167C, strain pmr1, active compounds read low): 1.02; normalized growth (locus YGL173C, strain kem1, active compounds read low): 1.01; normalized growth (locus YGL227W, strain vid30, active compounds read low): 1.03; normalized growth (locus YGL240W, strain doc1, active compounds read low): 0.994; normalized growth (locus YGL248W, strain PDE1, active compounds read low): 1.01; normalized growth (locus YGL253W, strain hxk2, active compounds read low): 1.01; normalized growth (locus YGR135W, strain pre9, active compounds read low): 1.03; normalized growth (locus YGR229C, strain SMI1, active compounds read low): 1.05; normalized growth (locus YGR252W, strain gcn5, active compounds read low): 0.969; normalized growth (locus YHR013C, strain ard1, active compounds read low): 1.02; normalized growth (locus YHR027C, strain rpn1, active compounds read low): 1.01; normalized growth (locus YHR030C, strain SLT2, active compounds read low): 1 and 1.01; normalized growth (locus YHR079C, strain IRE1 (second series), active compounds read low): 1.02; normalized growth (locus YHR079C, strain IRE1, active compounds read low): 1.03; normalized growth (locus YHR094C, strain hxt1, active compounds read low): 1.01; normalized growth (locus YHR129C, strain ARP1, active compounds read low): 1; normalized growth (locus YHR142W, strain chs7, active compounds read low): 1.02; normalized growth (locus YHR200W, strain rpn10, active compounds read low): 1.02; normalized growth (locus YIL066C, strain RNR3, active compounds read low): 1.01; normalized growth (locus YIL073C, strain SPO22, active compounds read low): 1.05; normalized growth (locus YIL125W, strain kgd1, active compounds read low): 1.01; normalized growth (locus YIR030C, strain dcg1, active compounds read low): 1.01; normalized growth (locus YJL092W, strain hpr5, active compounds read low): 1.02; normalized growth (locus YJL095W, strain BCK1 (second series), active compounds read low): 1.02; normalized growth (locus YJL095W, strain BCK1, active compounds read low): 1.02 and 0.997; normalized growth (locus YJL115W, strain asf1, active compounds read low): 1.02; normalized growth (locus YJL129C, strain trk1, active compounds read low): 1.01; normalized growth (locus YJL134W, strain LCB3, active compounds read low): 1.01; normalized growth (locus YJL154C, strain vps35, active compounds read low): 1.01; normalized growth (locus YJL164C, strain tpk1, active compounds read low): 1.03; normalized growth (locus YJL166W, strain qcr8, active compounds read low): 1.03; normalized growth (locus YJL168C, strain set2, active compounds read low): 1.01; normalized growth (locus YJL187C, strain SWE1 (second series), active compounds read low): 1.01; normalized growth (locus YJL187C, strain SWE1, active compounds read low): 1.02; normalized growth (locus YJR043C, strain POL32, active compounds read low): 1.01
